Results on 27 compounds are retold here after PubChem BioAssay (NCI).

Compounds without any hit were thinned out: in the full panel of roughly 83,000, 20% have a hit.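 Compound tested at a single concentration for 48 hours in 96-well plates; a percent growth value below 10 was scored as active.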 The source made the active and inactive calls.

This experiment has as its system A549/ATCC NSCLC. The experiment can be described thus: NCI-60 one-dose screen, 48 h (100 = growth as untreated, 0 = no growth, -100 = all killed). The note with it: 10 µM unless noted.
Take `COc1cc(C2=NN(C(C)=O)C(c3ccc(N4CCOCC4)cc3)C2)cc(OC)c1OC` (configuration not stated): the growth was 104% (inactive). Turning to `COc1ccc([C@H]2c3[nH]c4ccccc4c3C[C@@H]3C(=O)N(C4CCN(Cc5ccccc5)CC4)CC(=O)N23)c(OC)c1`, the growth was 69.8% (inactive). Then `COc1ccc([C@H]2[C@H](O)C(=O)N2c2cc(OC)c(OC)c(OC)c2)cc1Cl`, with 19.1% (inactive); and `COc1ccc(/C=C/C(=O)c2nnn(-c3ccc(C(=O)O)cc3)c2C)cc1OC`, with 97.5% (inactive); and `O=[N+]([O-])c1ccc(-c2nnc(SCc3ccc(O)c4ncccc34)n2-c2ccccc2)cc1`, with 22.4% (inactive). Then `O=C(NCCCNc1cc(-c2cn(-c3ccccc3)nc2-c2cccc(O)c2)ccn1)Nc1cccc(C(F)(F)F)c1`, with 49% (inactive). On to `CC(C)C(=O)Nc1ccc(-c2nc(-c3cccc(O)c3)c(-c3ccnc(Br)c3)[nH]2)cc1`, for which the growth is 69.8% (inactive). As to `Cc1cc(F)cc(NS(=O)(=O)c2ccc(-c3cnc(C4CC4)o3)cc2)c1`, the growth was 27.8% (inactive). For `CCOC(=O)c1c(NCC(=O)Nc2cccc(Cl)c2)sc2c1CCCC2` the value was 101% (inactive); for `O=S(=O)(Nc1cc(Cl)cc(Cl)c1)c1ccc(-c2cnc(C3CC3)o2)cc1`, 43.1% (inactive). As to `COc1cc2c3c(n(CCCNC4CCC4)c(=O)c2cc1OC)-c1cc2c(cc1C3=O)OCO2`, the growth was -50.6% (active). For the compound `CCOC(=O)Nc1cccc(-n2cnc3cc(-c4ccc(O)cc4)ccc32)c1`, the growth was 28.3% (inactive). Take `CC(=O)NC(C)(C)C(=O)N[C@@H](C)C(=O)NC(C)(C)C(=O)N[C@@H](C)C(=O)NC(C)(C)C(=O)N[C@@H](C)C(=O)N[C@@H](CCC(N)=O)C(=O)NC(C)(C)C(=O)N[C@H](C(=O)NC(C)(C)C(=O)NCC(=O)N[C@@H](CC(C)C)C(=O)NC(C)(C)C(=O)N1CCC[C@H]1C(=O)N[C@H](C(=O)NC(C)(C)C(=O)NC(C)(C)C(=O)N[C@@H](CCC(N)=O)C(=O)N[C@@H](CCC(N)=O)C(=O)N[C@H](CO)CC1CCCCC1)C(C)C)C(C)C`: the growth is 48.1% [5 µM] (inactive).

Consider `Cc1nn(-c2ccc(Cl)cc2)c(C)c1N=Nc1ccc2oc(=O)ccc2c1`, for which the growth was 77.6% (inactive).

On to `O=C(NCCNc1cc(-c2cn(-c3ccccc3)nc2-c2cccc(O)c2)ccn1)Nc1ccc(Cl)c(C(F)(F)F)c1`, for which the growth is 61.8% (inactive).

With `CC(C)C[C@H]1C(=O)O[C@H](C(C)C)C(=O)N(C)[C@@H](C(C)C)C(=O)O[C@H](C(C)C)C(=O)N(C)[C@@H](C(C)C)C(=O)O[C@H](C(C)C)C(=O)N1C`, the growth is 12.6% (inactive).

In the case of `CCCC(=O)NC(c1cccnc1)c1cc(Cl)c2cccnc2c1O` (configuration not stated), the growth was 39.7% (inactive). For `Nc1nc(-c2cccc([N+](=O)[O-])c2)c(N=Nc2ccccc2[N+](=O)[O-])s1` the value was 36.1% (inactive). Regarding `C/C(=N\NC(=O)CSc1nc2sc3c(c2c(=O)n1-c1ccccc1)CCC(C)C3)c1ccc(Cl)cc1` (configuration not stated), the growth is 42.5% (inactive).

As for `C#C[C@]1(O)CC[C@H]2[C@@H]3CC=C4c5sc(Nc6nc(C)cc(OC)n6)nc5CC[C@]4(C)[C@H]3CC[C@@]21C`, the growth was 53.9% (inactive). Take `CN1CCN(c2ccc(NC(=O)Nc3ccc4c(ccn4-c4cccc(C(N)=O)n4)c3)cc2C(F)(F)F)CC1`: the growth is 51.8% (inactive).

Turning to `COc1ccc(NS(=O)(=O)c2ccc(-c3cnc(C4CC4)o3)cc2)cc1Cl`, the growth is 46.1% (inactive).

In the case of `CC1OC(O[C@@H]2C(O)C(CO)OC(O[C@H]3COC(O[C@H]4CC[C@]5(C)[C@H]6CC[C@]78OC[C@@]9(CC[C@](C)(C=O)C[C@H]97)[C@H](O)C[C@@]8(C)[C@]6(C)CC[C@H]5C4(C)C)[C@@H](OC4OC(CO)[C@@H](O)[C@@H](O)[C@@H]4O)[C@@H]3O)[C@H]2OC2OC[C@@H](O)[C@@H](O)[C@@H]2O)[C@@H](O)[C@@H](O)[C@H]1O` (some centres not stated), the growth was -63.3% (active).

For the compound `COc1ccc(-c2ccc3c4c(cccc24)C(=O)N(N2C(=O)c4cccc5cccc(c45)C2=O)C3=O)cc1`, the growth was 107% (inactive). With `N#Cc1c(NC(=O)c2ccc(F)c(Cl)c2)sc2c1CCC(=O)C2`, the growth was 19.4% (inactive).

On to `Nc1ccc(-c2nnc(SCc3ccc(O)c4ncccc34)o2)cc1`, for which the growth was -1.54% (active).

Regarding `IP(CCCCCCCCCCSc1n(Cc2ccc3ccccc3c2)c(-c2ccccc2)c(-c2ccccc2)[n+]1Cc1ccc2ccccc2c1)(c1ccccc1)(c1ccccc1)c1ccccc1`, the growth was -55% (active).
